An excerpt weighted towards active compounds, which were near 0.9% of everything screened.
BLM inh: blocks DNA unwinding by human BLM helicase. recombinant BLM DNA unwinding, fluorescence dequenching. Potency, µM (top dose mostly 56.1 µM), for the others: at the top dose activity change, negative = inhibition, most hits filed as inhibitors. actives 0.2% (n = 350,000). AID 2528;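 also: plate controls were vehicle for no effect and no enzyme for full effect; nearly all actives have a fitted effect of over 35% in size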
Lamin A splicing: modulators of lamin A splicing | HeLa LMNA splicing GFP/RFP minigene ratio, 48 h | Potency, µM (highest dose often 46.1 µM), for the others: at the top dose ratio change, negative = inhibition, usual class: inhibitors | actives 0.01% (n = 200,000) | AID 1487; active = well fitted inhibition curve with a large enough effect in the signal ratio, with a control signal flat, not every such curve was filed as active; inconclusive = small, poorly fitted or top-dose-only effect, or effect the other way, or a change in a side signal; the % refers to the signal ratio
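S3 HeLa cells stably expressing lamin A-EGFP splicing minigene plus DsRed2, 600 cells/well, 48 h compound exposure at 37C. Laser-scanning cytometry; analysed as GFP (500-530 nm)/RFP (575-640 nm) total intensity ratio; 0.5% DMSO vehicle.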
APE1 inh: inhibitors of human APE1 endonuclease; P27695; recombinant APE1, TAMRA/BHQ-2 abasic DNA cleavage fluorescence; Potency, µM (series often up to 65.8 µM), without a hit: at the top dose activity change, negative = inhibition, actives largely listed as inhibitors; actives 0.35% (n = 350,000);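 also: plate controls were vehicle for no effect and reference inhibitor for full effect; nearly all actives have a fitted effect of over 55% in size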
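Enzyme (0.75 nM final) and test compound are incubated 15 min at room temperature before adding 50 nM quenched THF abasic-site duplex. Cleavage dequenches TAMRA, followed at 525/598 nm over three reads one minute apart.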
RECQ1 inh: inhibitors of human RECQ1 DNA helicase; Potency, µM (highest dose often 57.3 µM), inactives show at the top dose activity, negative = inhibition, actives largely listed as inhibitors; AID 2549; actives 0.54% (n = 240,000); RECQ1 DNA unwinding, red fluorescence kinetic read; P46063;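 also: plate controls were vehicle for no effect and no enzyme for full effect; nearly all actives have a fitted effect of over 30% in size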
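RECQ1T1 50 nM; forked duplex (20 bp + 30-nt ss tails) 200 nM, ATP 2 mM final; pH 8.0, 2 mM MgCl2, 2.5 ug/ml poly(dI-dC); 15 min compound preincubation; discontinuous kinetic read over 2 h at RT.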
GCN5L2 inh: blocks human GCN5L2 histone acetyltransferase; Q92830; GCN5L2 HAT assay, ThioGlo1 CoA-SH fluorescence; Potency, µM (highest dose often 58.9 µM), for the others: at the highest dose activity change, negative = inhibition, hits mostly inhibitors; actives 0.21% (n = 390,000); AID 504327
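Compounds, pin-transferred from DMSO stocks, meet 20nM GCN5L2 for 15 min before the reaction begins with H3(1-25) peptide (75uM) and acetyl-CoA (70uM). Thiol-reactive ThioGlo1 reports CoA release over 20 min at room temperature.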
TDP1 block: inhibitors of human tyrosyl-DNA phosphodiesterase TDP1; recombinant TDP1, AlphaScreen DNA substrate cleavage; Potency, µM (series often up to 130 µM), without a hit: at the highest dose activity change, negative = inhibition, usual class: inhibitors; actives 0.28% (n = 350,000); AID 485290; also: nearly all actives have a fitted effect of over 40% in size
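Steps: enzyme plus compound, 15 min RT; add biotin/phosphotyrosine-FITC oligonucleotide (15 nM final), react 5 min; add donor/acceptor beads (10 ug/ml final), 10 min; read AlphaScreen. Tdp1 at 1 nM final.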
Active calls of the source: *; ! = repeats disagree; [ ] = remark or other dose. Unless noted, calls follow the shape of the dose curve; as a rule, active = well fitted curve in the direction sought with a large enough effect; inconclusive = small, poorly fitted or top-dose-only effect, or another doubt; inactive = no such curve, though single readings can be large; an effect the other way counts as inactive or inconclusive. Unless noted, % is scaled to controls: 0 for no effect and ±100 for the full control effect; potency is read from the fitted curve at half-maximal effect.

For O=C1CCCC(O)=C1N=Nc1c(Cl)cc(C(F)(F)F)cc1Cl the results were BLM inh -8%, APE1 inh inconclusive, RECQ1 inh 13µM*, GCN5L2 inh -15% and TDP1 block 11%.
Screening N#C/C(=C\c1cc(Br)c(O)c(Br)c1)c1nc2ccccc2c(=O)[nH]1 returned BLM inh 13µM*, GCN5L2 inh -3% and TDP1 block inconclusive.
For CNc1ncncc1-c1ccccc1OC the results were BLM inh 1%, Lamin A splicing 9%, APE1 inh 4%, RECQ1 inh -3%, GCN5L2 inh 3% and TDP1 block 28µM*.
Cc1oc2ncn(C)c(=O)c2c1C(=O)N(C)c1ccccc1F was read as BLM inh 3%, Lamin A splicing -2%[46 µM], GCN5L2 inh 2% and TDP1 block 3%.
Screening COC(=O)C1CCN(C(=O)COC(=O)CNS(=O)(=O)c2ccc(SC)c([N+](=O)[O-])c2)CC1 returned APE1 inh 12µM*, GCN5L2 inh -6% and TDP1 block 35µM*.
For CC(C)(C)OC(=O)Cc1nnc(C(C(=O)OCc2ccccc2)c2ccccc2)o1 (configuration not stated) the results were TDP1 block -8%.
Screening COc1ccc(C2=Nn3c(nnc3-c3ccccc3C(F)(F)F)SC2)cc1OCC1CC1 returned APE1 inh 0%.
`CC(C)Nc1cccc(S(=O)(=O)N2CCCN(S(=O)(=O)c3ccc4c(c3)OCCO4)CC2)c1` gave TDP1 block 1%.
O=c1c2c([N+](=O)[O-])cc([N+](=O)[O-])cc2sn1-c1ccc(Br)cc1 was read as BLM inh -2%, Lamin A splicing -15%, APE1 inh -3%, RECQ1 inh 0%, GCN5L2 inh 7.1µM* and TDP1 block 10%.
For CC[C@H](C)[C@H](NC(=O)[C@H](CC(=O)O)NC(=O)[C@H](CC(C)C)NC(=O)[C@H](Cc1cnc[nH]1)NC(=O)[C@H](C)NC(=O)[C@H](Cc1ccccc1)NC(=O)[C@H](Cc1ccc(O)cc1)NC(=O)[C@@H](NC(=O)[C@H](C)NC(=O)[C@H](CCC(=O)O)NC(=O)[C@H](CCC(=O)O)NC(=O)[C@H](CC(=O)O)NC(=O)CCC(=O)O)C(C)C)C(=O)N[C@H](C(=O)N[C@@H](Cc1c[nH]c2ccccc12)C(=O)O)[C@@H](C)CC the results were BLM inh -1%, APE1 inh 0%, RECQ1 inh -20%, GCN5L2 inh 0% and TDP1 block 12%.
N#Cc1ccccc1-c1nc(NCCN2CCOCC2)c2ccccc2n1 was read as BLM inh -4%, Lamin A splicing -13%, APE1 inh 1%, RECQ1 inh inactive and GCN5L2 inh -11%.
COc1ccc(-c2ccc3c(c2)S(=O)(=O)c2cccc(C(=O)NCc4ccccc4Cl)c2C3=O)cc1OC was read as APE1 inh -41%, GCN5L2 inh -17% and TDP1 block 25µM*.
For CCN(CCO)c1ccc(NC(=S)Nc2cccc(S(=O)(=O)N(C)C)c2)cc1 the results were BLM inh -20%, APE1 inh inconclusive, RECQ1 inh 40µM*, GCN5L2 inh -3% and TDP1 block 0%.
`Cc1cnc(CNc2ncnc3ccc(-c4c(C)noc4C)cc23)cn1` gave BLM inh 4%, Lamin A splicing 7.1µM*, APE1 inh -10%, RECQ1 inh -5% and GCN5L2 inh -11%.
Cc1ccc(N)c(Cl)c1 was read as BLM inh -3%, APE1 inh 0%, RECQ1 inh -11%, GCN5L2 inh 8% and TDP1 block 5%.
`N=C1C(c2nc3ccccc3c(=O)[nH]2)=C(O)CN1CCO` gave BLM inh 2%, Lamin A splicing 10%, APE1 inh -7%, RECQ1 inh -2%, GCN5L2 inh -3% and TDP1 block 3%.
`COc1ccc(-n2c(NC(=O)c3ccco3)c(C#N)c3nc4ccccc4nc32)cc1` gave BLM inh 32µM*, Lamin A splicing inconclusive, APE1 inh 2%, RECQ1 inh 17%, GCN5L2 inh -21% and TDP1 block 3%.
`CC[C@@H](NS(=O)(=O)c1ccc(C)cc1)C(=O)Oc1ccc2c3c(c(=O)oc2c1)CCC3` gave BLM inh -1%, Lamin A splicing -20%, APE1 inh 0%, RECQ1 inh 4%, GCN5L2 inh -4% and TDP1 block -3%.
For FC(F)(F)c1cc(Oc2ccc(Cl)cc2)nc(-c2ccccn2)n1 the results were BLM inh -4%, Lamin A splicing -5%, APE1 inh -4%, RECQ1 inh -5%, GCN5L2 inh -11% and TDP1 block 2%.
`Cc1cc(N)c2ccccc2[n+]1CCCCCCCCCCCCCC[n+]1c(C)cc(N)c2ccccc21` gave Lamin A splicing inconclusive, APE1 inh -9%, RECQ1 inh 32µM* and TDP1 block 24%[56.1 µM].
Screening C(=C\c1ccco1)/C1=NN(c2ccccc2)C(c2ccco2)C1 (configuration not stated) returned BLM inh -29%, Lamin A splicing inconclusive, APE1 inh -2%, RECQ1 inh -17%, GCN5L2 inh inconclusive and TDP1 block inconclusive.
Screening Cc1ccc(C(=O)Nc2ccc(C(=O)OCc3cc(=O)n4ccsc4n3)cc2)cc1 returned BLM inh -11%, Lamin A splicing 3%[46 µM], APE1 inh 15%, GCN5L2 inh 23% and TDP1 block 22µM*.
Screening COc1cccc(C(=O)CC2c3c(c(Br)c4c(c3OC)OCO4)CCN2C)c1 (configuration not stated) returned BLM inh 6%, APE1 inh inconclusive, RECQ1 inh 61% and TDP1 block -2%.
For CC(Cl)OC(=O)Nc1cccc2cccnc12 (configuration not stated) the results were TDP1 block 3%.
`COc1ccc(OC)c(Nc2nc(-c3ccc(C)cc3)nc3ccccc23)c1` gave BLM inh -7%, Lamin A splicing 17%[46 µM], GCN5L2 inh 25µM* and TDP1 block 9%.
